Source: PubChem (National Center for Advancing Translational Sciences (NCATS))
HCV inh = inhibitors of hepatitis C virus infection; AID 651820; Potency, µM (highest dose often 41.8 µM), for the others: at the highest dose activity change, negative = inhibition, actives largely listed as inhibitors; 340,000 tested, 3.4% active; Huh7.5.1 HCVcc-Cre infection, luciferase reporter, 44 h
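Antiviral activity was scored by luciferase reporter output from cells infected with HCVcc-Cre (~0.5 moi) in presence of compound, 44 h infection period, cells seeded 1,000/well 4 h prior.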
Pf growth 48h = inhibits P. falciparum growth in the first generation, 48 h | AID 504832 | P. falciparum luciferase growth in erythrocytes, 48 h | Potency, µM (highest dose often 28.7 µM), inactives show at the highest dose activity change, negative = inhibition, actives largely listed as inhibitors | 310,000 tested, 5.9% active
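Compounds are pin-transferred into medium, infected erythrocytes (2% hematocrit, 0.1% parasitemia final) are added, and plates sit one parasite generation at 37 C in 5% CO2. Detection reagent is then added and luminescence measured.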
AMA1-RON2 inh = AMA1-RON2 (P. falciparum) interaction inhibition | AlphaScreen AMA1-biotinylated RON2 peptide binding | 360,000 tested, 0.2% active | AID 720542 | Potency, µM (titrated, usually from 58.2 µM), inactives show top-dose activity change, negative = inhibition, most hits filed as inhibitors;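 further: 0% = vehicle wells and -100% = peptide control; nearly all actives have a fitted effect of over 45% in size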
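AMA1 (3D7) with his tag at 25 nM final met compounds first, then biotinylated RON2 peptide at 25 nM; detection used donor plus acceptor beads, 10 µg/mL apiece, read by AlphaScreen after 30 min at room temperature.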
Pf growth 96h = P. falciparum growth inhibition at 96 hour, primary screen for plastid delayed-death inhibitors; AID 504834; Potency, µM (series often up to 28.7 µM), for inactives: top-dose activity change, negative = inhibition, actives largely listed as inhibitors; P. falciparum luciferase reporter growth, 96 h; 320,000 tested, 6.9% active
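Two parasite generations (96 h, 37 C, 5% CO2) of compound exposure in infected erythrocytes (0.05% parasitemia, 2% hematocrit). Luciferase-reporter P. falciparum; decreased luminescence indicates inhibited growth, aimed at apicoplast-acting delayed death.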
Starred values were filed as active, the others as inactive; ? = inconclusive; · = not tested or not shown; ! = not active in a repeat; [ ] = remark or other dose. A selection: hits, their analogues and other compounds. The true share with any hit is near 11%. The call rests on the fitted dose curve; in most records, active means well fitted curve in the direction sought with a large enough effect; inconclusive means small, poorly fitted or top-dose-only effect, or another doubt; inactive means no such curve, though single readings can be large; an effect the other way counts as inactive or inconclusive. Unless noted, on the % scale 0 is the no-effect control and ±100 the full control effect; potency means the concentration at half of the fitted maximal effect.

SMILES | HCV inh | Pf growth 48h | AMA1-RON2 inh | Pf growth 96h
COc1ccc(CCNC(=O)COc2ccc(N(C)S(=O)(=O)c3ccc(Cl)cc3)cc2)cc1 | 7.08µM* | ? | -1.4% | ?
[Hg+][c]1ccccc1 | · | 4.78µM* | · | 3.38µM*
COCCCN1C(=O)C(=O)/C(=C(/O)c2ccc(S(=O)(=O)N3CCCCC3)cc2)C1c1ccc(OC)cc1 (stereo unspecified) | 13.0% | 32.4% | -6.3% | 12.9%
Cc1ccc(NC(=O)CSc2nnc(NC3CC3)s2)cc1S(=O)(=O)N1CCOCC1 | · | · | -3.6% | ·
Cc1ccnc(NS(=O)(=O)c2ccc(NC(=O)c3cc(-c4ccc(Br)cc4)nc4ccccc34)cc2)n1 | 9.3% | -22.1% | 15.9% | 60.3%
Cc1ccc2c(c1)[nH]c1c(=O)n(CCN3CCCCC3)cnc12 | 2.5% | 20.4% | -0.2% | 18.0%
OCc1ccc(O)c2ncccc12 | 11.2µM* | 9.28µM* | ? | ?
CCc1ccc(-n2c(=O)c3c(C)c(C)sc3n(CC(=O)NCC3CCCO3)c2=O)cc1 (stereo unspecified) | 2.9% | -7.2% | 5.5% | -24.6%
CN(C(=O)c1cccc(NC(=O)Cc2ccc(NC(=O)C3CCN(S(=O)(=O)c4cccc([N+](=O)[O-])c4)CC3)cc2)c1)C1CCCC1 | -9.8% | · | 6.4% | ·
CCC1(C(=O)c2ccccc2)C(c2ccc([N+](=O)[O-])cc2)C1(C(=O)OC)C(=O)OC (stereo unspecified) | ? | 13.1µM* | 2.9% | 17.5%
CCn1c(SCc2nc3ccccc3s2)nnc1-c1cccs1 | -27.2% | -18.4% | 9.8% | 10.4µM*
CCN(CC(=O)NCc1ccc(Cl)cc1)C(=O)c1cc2ccccc2o1 | -25.1% | -4.3% | -3.2% | -13.0%
Cc1cccc(N(CC(=O)NC(C)C)C(=O)CCC(=O)Nc2nccs2)c1 | -3.7% | 9.28µM* | 2.4% | ?
CC(NC(=O)COC(=O)/C(=C/c1cccs1)c1cccs1)c1ccccc1 (stereo unspecified) | ? | ? | -23.7% | 26.7%
COc1ccc(CN(C(=O)Cn2nnc3ccccc32)C(C(=O)NC(C)(C)C)c2ccco2)cc1 (stereo unspecified) | 15.8% | -10.8% | -4.9% | 4.65µM*
COCCn1c(N)c(C#N)c2nc3ccccc3nc21 | -11.0% | -4.1% | -2.8% | ·
COc1ccc(NS(=O)(=O)c2cc(NC(=O)CCc3ccccc3)ccc2N2CCOCC2)cc1 | ? | · | -3.4%[11.6 µM] | ·
Cc1ccccc1NS(=O)(=O)c1cc(C(=O)Nc2ccccc2-c2ccccc2)ccc1Cl | 11.2µM* | ? | -8.3% | -15.9%
CCn1c(CNC(=O)c2ccc(F)cc2)cc2ccccc21 | 10.5% | 14.6% | -3.7% | ?
CCN(CC)S(=O)(=O)c1ccc(N2CCOCC2)c(NC(=O)CCC2CCCCC2)c1 | -5.2% | 8.28µM* | 2.9% | ?
COc1c(-c2ccc([N+](=O)[O-])cc2[N+](=O)[O-])c(=O)n(C)c(=O)n1C | 0.6% | -11.4% | 23.5% | 3.8%
CC1CC(C)CN(CCCNS(=O)(=O)c2ccc3c(c2)oc(=O)n3C)C1 (stereo unspecified) | ? | -1.8% | 19.3% | 10.4µM*
c1ccc(Cn2ncc3c(Nc4ccccc4)ncnc32)cc1 | ? | ? | 20.4% | -24.7%
Cc1cc(C)n2c(Br)c(CN3CCCC(C)C3)nc2n1 (stereo unspecified) | 7.6% | 0.9% | -7.6% | 21.7%
CCOc1ccc(N(CC(=O)NCCSCc2ccco2)S(=O)(=O)c2ccc(C)cc2)cc1 | -11.5% | ? | -1.9% | 8.28µM*
SMILES | HCV inh | Pf growth 48h | AMA1-RON2 inh | Pf growth 96h
Cc1ccc(NC(=O)COC(=O)CC2SC(N3CCCC3)=NC2=O)cc1 (stereo unspecified) | 17.2% | -23.8% | -2.0% | -20.7%
CCN(CC)C(=O)CC(c1ccc(F)cc1)c1ccc(OC(C)C)cc1 (stereo unspecified) | -6.9% | ? | · | 0.0%
CC(C)N(C(=O)CN1C(=O)NC(c2ccccc2)(c2ccccc2)C1=O)C(C)C | -1.1% | -19.8% | -3.3% | ?
O=C(CCNS(=O)(=O)c1ccccc1)N1CCOCC1 | 17.8% | 5.9% | 6.8% | 8.3%
COc1cc([N+](=O)[O-])c2nccnc2c1 | 16.5% | 17.0% | -7.6% | 9.28µM*
COc1ccc([N+](=O)[O-])cc1NC(=O)C(C)N(C)Cc1cccc(OC)c1OC (stereo unspecified) | 35.5µM* | -18.0% | -13.1% | ?
Cc1ccc(NC(=O)C2C3C=CC4(CN(Cc5cccnc5)C(=O)C24)O3)cc1F (stereo unspecified) | 15.9% | 9.7% | 14.1% | ?
COC(=O)C1=C(C)NC(C)=C(C(=O)OC)C1C(=O)OCC(=O)N1CCCCC1C (stereo unspecified) | 6.9% | -9.1% | -7.9% | ?
N#CCCN/N=C(\Cc1nc2ccccc2[nH]1)c1ccccc1 | 7.0% | · | 42.4% | ?
Nc1nc(NCCCN2CCOCC2)nc(Nc2cccc(F)c2)c1[N+](=O)[O-] | -21.5% | -14.1% | 0.0% | ?
CC1(C)Cc2c(C#N)c(NC3CCCCC3)nc(-c3ccco3)c2CO1 | -23.1% | 5.86µM* | · | 9.28µM*
O=C(NCCC1=CCCCC1)c1ccc(Cl)c(S(=O)(=O)N2CCOCC2)c1 | ? | 5.86µM* | 4.7% | -9.1%
C#Cc1ccc([C@H]2C=C(C(=O)N3CCN(Cc4ccc5c(c4)OCO5)CC3)O[C@@H](OCc3ccc(CO)cc3)C2)cc1 | 13.6%[8.37 µM] | ? | 0.2% | 3.29µM*
CCCNC(=O)C1CC(c2ccc(C(F)(F)F)cc2)=NO1 (stereo unspecified) | -9.7% | 64.1% | -1.7% | 69.3%
COc1ccc(Cn2c(=O)n(Cc3ccco3)c(=N)c3c4c(sc32)COC(C)(C)C4)cc1 | 12.6µM* | 5.86µM* | -16.9% | 13.1µM*
O=C(CCn1c(=S)oc2ccccc21)Nc1cc([N+](=O)[O-])ccc1F | -11.8% | 8.28µM* | -1.5% | -4.5%
O=C(CSc1nnc(-c2cccnc2)n1Cc1ccco1)NCc1ccc2c(c1)OCO2 | 0.2% | 3.5% | -10.1% | ?
COc1ccc(Cc2nnc(N/N=C/c3ccc(Br)cc3)[nH]c2=O)cc1OC | -6.1% | 1.1% | 8.3% | ?
COc1ccc(OC)c(C2=NS(=O)(=O)N(C)C(C(=O)Nc3ccc(F)cc3F)=C2)c1 | 14.1µM* | ? | -19.4% | ?
O=C(Cc1c(Cl)cccc1Cl)Nc1cccnc1 | -16.4% | ? | -4.2% | ?
COc1cc(OC)cc(C(=O)NCC(=O)OC2CCCCC2=O)c1 (stereo unspecified) | 7.8% | ? | -1.3% | -29.3%
CC(C)(C)NC(=O)NC(=O)CSc1n[nH]c(-c2ccccc2Br)n1 | -22.4% | -11.3% | 1.4% | 0.0%
CC1CCCCC1Nc1nc2ccc(Cl)cc2n2cnnc12 (stereo unspecified) | -0.1% | ? | -9.1% | -5.5%
C#CCOCCOCCOCCNc1nc(N2CCN(C(=O)Cn3cc(CCO)nn3)CC2)nc(N2CCN(C(=O)[C@H]([C@@H](C)O)n3cc(CCCCN)nn3)CC2)n1 | -3.1% | 17.4% | -2.4% | -7.3%
CC(C)Nc1nc(NC2CCCC2)nc(N2CCOCC2)n1 | ? | ? | 1.1% | 5.22µM*
CC(=O)Nc1ccc(/C=N/Nc2nc3ccccc3[nH]2)cc1 | ? | 1.85µM* | 55.8% | ?
CCOC(=O)Nc1ccc2c(c1)N(C(=O)OCCN(C)C)c1ccccc1CC2 | -20.4% | -9.8% | -0.7% | 1.47µM*!
O=C(COC(=O)c1ccccc1O)Nc1ccc(OC(F)F)cc1 | -6.3% | 39.7% | -9.0% | 9.28µM*
